Columns and labels:
Assay in all cases: log2 ratio of Biotin-Ahx-Ub-VS probe labelling (fragment/DMSO); higher = less target engagement (more negative = stronger competition), active = hit call of the paper (q ≤ 0.05, log2 ratio ≤ -1)
Details in all cases: compound concentration: 200 uM; treatment time: 3 h
USP9X = USP9X (UniProt Q93008)
Procedure, shortened: (§1)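 HEK293T lysate (495 µg per sample, in Tris/CHAPS/IGEPAL buffer with protease inhibitors) was exposed in triplicate for 3 h to fragment at 200 µM or to vehicle, then to Biotin-Ahx-Ub-VS at 0.5 µM final for 1 h. Labelled DUBs were enriched on NeutrAvidin, digested with LysC and trypsin, and analysed by diaPASEF LC-MS/MS. Spectronaut label-free quantities were normalised to the global median, and values are average log2 ratios of fragment over vehicle from an unpaired t-test. Only proteins with ≥2 unique peptides were used.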

UniProt O00487 = molecular target: UniProt O00487
UniProt O00487, sequence (O00487 whole entry): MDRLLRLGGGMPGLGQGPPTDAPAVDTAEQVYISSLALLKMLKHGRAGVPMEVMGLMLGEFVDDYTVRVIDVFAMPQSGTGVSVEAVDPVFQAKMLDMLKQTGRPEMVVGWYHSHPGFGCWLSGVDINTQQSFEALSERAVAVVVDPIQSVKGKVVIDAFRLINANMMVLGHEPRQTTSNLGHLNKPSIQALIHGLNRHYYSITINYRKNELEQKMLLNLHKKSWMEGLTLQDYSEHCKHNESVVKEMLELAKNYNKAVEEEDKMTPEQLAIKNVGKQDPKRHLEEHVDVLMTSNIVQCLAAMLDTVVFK
Procedure, shortened: as §1

UniProt O00507 = molecular target: UniProt O00507
UniProt O00507, sequence (O00507 whole entry): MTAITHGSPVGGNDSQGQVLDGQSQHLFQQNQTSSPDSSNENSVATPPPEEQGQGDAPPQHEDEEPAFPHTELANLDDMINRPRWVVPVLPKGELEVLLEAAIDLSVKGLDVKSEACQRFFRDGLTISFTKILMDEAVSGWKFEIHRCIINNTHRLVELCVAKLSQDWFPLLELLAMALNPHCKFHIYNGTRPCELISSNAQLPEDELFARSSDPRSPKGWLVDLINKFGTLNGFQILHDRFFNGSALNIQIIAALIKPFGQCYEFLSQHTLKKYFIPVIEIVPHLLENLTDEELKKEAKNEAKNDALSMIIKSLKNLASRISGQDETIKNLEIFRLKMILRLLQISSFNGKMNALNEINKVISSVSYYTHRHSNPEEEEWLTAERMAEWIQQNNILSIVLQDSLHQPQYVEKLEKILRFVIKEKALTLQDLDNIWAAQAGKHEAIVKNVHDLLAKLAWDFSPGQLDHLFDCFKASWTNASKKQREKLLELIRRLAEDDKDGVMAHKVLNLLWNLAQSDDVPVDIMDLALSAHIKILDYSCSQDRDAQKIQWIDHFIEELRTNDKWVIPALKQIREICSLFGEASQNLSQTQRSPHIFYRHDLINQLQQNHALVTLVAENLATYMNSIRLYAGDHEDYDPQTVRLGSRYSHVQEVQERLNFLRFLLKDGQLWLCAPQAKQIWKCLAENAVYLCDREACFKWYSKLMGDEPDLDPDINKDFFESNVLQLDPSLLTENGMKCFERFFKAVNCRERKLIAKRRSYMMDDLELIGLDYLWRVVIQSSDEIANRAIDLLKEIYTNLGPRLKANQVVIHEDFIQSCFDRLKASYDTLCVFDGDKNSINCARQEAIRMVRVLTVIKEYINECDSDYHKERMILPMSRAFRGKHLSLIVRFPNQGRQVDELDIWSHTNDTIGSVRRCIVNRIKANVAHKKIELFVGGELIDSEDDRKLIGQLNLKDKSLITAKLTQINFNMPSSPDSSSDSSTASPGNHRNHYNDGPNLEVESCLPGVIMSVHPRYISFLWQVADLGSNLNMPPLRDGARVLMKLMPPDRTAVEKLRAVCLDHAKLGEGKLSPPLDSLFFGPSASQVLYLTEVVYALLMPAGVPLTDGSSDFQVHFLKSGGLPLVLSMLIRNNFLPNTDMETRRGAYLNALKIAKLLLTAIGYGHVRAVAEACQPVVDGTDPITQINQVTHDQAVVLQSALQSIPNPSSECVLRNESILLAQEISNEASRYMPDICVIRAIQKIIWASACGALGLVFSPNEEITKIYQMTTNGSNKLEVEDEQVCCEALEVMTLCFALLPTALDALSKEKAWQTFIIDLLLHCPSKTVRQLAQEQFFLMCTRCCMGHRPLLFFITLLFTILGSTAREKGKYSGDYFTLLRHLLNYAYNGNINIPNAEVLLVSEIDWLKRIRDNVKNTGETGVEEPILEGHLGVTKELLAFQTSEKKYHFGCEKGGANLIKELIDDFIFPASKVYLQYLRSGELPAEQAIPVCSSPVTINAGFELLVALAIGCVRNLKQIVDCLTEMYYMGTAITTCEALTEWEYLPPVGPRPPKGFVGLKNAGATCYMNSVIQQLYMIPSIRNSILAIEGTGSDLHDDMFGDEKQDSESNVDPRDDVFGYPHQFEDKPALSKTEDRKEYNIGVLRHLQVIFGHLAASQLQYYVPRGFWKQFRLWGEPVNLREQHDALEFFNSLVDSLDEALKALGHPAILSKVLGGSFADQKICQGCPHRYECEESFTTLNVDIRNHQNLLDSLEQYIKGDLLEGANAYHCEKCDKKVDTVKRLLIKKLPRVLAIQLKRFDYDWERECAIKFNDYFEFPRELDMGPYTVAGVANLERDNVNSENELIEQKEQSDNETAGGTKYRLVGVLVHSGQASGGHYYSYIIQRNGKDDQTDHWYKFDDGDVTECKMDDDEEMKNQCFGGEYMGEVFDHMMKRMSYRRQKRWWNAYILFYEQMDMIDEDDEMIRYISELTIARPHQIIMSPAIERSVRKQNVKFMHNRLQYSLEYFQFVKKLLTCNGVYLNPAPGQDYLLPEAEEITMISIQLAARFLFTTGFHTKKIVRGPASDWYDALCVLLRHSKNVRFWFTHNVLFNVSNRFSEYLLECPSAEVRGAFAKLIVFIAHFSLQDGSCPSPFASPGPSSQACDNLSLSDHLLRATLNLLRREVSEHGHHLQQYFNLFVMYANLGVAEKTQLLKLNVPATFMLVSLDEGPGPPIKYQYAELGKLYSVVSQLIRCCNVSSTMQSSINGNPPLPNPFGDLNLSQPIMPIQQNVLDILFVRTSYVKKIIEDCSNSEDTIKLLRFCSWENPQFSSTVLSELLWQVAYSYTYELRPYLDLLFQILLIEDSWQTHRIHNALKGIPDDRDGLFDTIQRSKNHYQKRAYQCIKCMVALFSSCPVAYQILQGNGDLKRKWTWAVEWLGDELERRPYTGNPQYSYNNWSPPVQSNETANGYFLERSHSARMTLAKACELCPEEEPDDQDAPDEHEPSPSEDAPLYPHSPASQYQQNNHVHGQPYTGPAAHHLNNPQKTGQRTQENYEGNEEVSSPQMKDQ
Procedure, shortened: as §1

UniProt P51784 = molecular target: UniProt P51784
UniProt P51784, sequence (P51784 whole entry): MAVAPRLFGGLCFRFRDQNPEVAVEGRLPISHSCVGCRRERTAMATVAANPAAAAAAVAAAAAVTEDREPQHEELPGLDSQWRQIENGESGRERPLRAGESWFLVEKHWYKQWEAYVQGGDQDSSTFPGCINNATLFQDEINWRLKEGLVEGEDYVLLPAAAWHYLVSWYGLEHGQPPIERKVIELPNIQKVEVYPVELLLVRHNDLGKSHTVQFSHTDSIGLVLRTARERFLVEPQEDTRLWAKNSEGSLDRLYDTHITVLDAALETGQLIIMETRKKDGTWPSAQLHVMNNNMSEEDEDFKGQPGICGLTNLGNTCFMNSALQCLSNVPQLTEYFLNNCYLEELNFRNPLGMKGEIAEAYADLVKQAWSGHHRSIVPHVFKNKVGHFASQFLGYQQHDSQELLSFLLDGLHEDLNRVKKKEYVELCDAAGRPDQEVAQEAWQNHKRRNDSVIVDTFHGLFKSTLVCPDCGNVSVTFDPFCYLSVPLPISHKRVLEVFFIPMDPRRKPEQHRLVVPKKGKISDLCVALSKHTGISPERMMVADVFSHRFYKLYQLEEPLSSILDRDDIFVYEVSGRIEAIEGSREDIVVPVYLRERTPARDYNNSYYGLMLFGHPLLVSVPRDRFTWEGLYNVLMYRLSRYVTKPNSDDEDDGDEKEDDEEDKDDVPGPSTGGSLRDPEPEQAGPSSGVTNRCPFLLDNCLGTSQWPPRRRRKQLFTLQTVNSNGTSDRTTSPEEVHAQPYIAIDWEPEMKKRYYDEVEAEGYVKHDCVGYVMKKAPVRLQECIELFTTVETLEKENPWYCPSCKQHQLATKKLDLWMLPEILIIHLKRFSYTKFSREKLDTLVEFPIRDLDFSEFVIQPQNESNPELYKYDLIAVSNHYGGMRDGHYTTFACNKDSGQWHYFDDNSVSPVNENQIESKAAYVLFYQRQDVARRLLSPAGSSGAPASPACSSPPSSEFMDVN
Procedure, shortened: as §1

UniProt Q5T2D3 = molecular target: T1, UniProt Q5T2D3
T1 sequence (whole entry): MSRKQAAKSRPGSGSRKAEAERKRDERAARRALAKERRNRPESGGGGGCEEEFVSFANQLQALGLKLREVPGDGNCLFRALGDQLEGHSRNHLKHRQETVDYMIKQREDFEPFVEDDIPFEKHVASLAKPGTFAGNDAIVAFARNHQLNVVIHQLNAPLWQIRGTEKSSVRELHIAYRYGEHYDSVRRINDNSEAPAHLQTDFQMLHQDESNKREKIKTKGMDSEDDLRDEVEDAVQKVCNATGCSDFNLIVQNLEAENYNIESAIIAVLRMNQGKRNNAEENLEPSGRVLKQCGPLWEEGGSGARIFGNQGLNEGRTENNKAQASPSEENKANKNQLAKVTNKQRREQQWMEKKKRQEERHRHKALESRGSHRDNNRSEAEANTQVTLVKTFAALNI
Procedure, shortened: as §1

UniProt Q8TE49 = molecular target: T2, UniProt Q8TE49
T2 sequence (whole entry): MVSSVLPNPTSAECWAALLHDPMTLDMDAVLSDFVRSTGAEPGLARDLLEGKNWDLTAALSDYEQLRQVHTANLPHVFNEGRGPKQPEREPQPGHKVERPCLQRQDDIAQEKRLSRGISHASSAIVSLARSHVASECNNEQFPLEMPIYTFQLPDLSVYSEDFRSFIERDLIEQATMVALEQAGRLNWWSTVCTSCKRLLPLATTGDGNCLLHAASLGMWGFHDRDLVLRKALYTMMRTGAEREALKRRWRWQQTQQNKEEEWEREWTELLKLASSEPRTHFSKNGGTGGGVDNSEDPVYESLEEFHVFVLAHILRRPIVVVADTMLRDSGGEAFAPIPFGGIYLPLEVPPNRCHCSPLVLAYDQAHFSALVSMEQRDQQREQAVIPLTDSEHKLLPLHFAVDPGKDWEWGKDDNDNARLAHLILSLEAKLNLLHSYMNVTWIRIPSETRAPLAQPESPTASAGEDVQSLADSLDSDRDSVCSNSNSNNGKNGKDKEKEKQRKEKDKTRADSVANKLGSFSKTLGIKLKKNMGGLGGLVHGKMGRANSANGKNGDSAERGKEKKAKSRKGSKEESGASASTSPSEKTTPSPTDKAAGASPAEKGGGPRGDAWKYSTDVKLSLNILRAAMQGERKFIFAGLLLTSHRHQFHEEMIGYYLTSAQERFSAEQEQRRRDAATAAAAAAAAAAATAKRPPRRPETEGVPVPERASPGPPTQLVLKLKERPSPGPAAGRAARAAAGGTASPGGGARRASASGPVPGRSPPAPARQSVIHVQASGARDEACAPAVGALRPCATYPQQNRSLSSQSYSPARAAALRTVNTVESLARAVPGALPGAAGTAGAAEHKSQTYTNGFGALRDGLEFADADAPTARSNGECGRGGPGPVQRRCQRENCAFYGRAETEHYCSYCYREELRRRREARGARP
Procedure, shortened: as §1

UniProt Q9P2H5 = molecular target: T3, UniProt Q9P2H5
T3 sequence (whole entry): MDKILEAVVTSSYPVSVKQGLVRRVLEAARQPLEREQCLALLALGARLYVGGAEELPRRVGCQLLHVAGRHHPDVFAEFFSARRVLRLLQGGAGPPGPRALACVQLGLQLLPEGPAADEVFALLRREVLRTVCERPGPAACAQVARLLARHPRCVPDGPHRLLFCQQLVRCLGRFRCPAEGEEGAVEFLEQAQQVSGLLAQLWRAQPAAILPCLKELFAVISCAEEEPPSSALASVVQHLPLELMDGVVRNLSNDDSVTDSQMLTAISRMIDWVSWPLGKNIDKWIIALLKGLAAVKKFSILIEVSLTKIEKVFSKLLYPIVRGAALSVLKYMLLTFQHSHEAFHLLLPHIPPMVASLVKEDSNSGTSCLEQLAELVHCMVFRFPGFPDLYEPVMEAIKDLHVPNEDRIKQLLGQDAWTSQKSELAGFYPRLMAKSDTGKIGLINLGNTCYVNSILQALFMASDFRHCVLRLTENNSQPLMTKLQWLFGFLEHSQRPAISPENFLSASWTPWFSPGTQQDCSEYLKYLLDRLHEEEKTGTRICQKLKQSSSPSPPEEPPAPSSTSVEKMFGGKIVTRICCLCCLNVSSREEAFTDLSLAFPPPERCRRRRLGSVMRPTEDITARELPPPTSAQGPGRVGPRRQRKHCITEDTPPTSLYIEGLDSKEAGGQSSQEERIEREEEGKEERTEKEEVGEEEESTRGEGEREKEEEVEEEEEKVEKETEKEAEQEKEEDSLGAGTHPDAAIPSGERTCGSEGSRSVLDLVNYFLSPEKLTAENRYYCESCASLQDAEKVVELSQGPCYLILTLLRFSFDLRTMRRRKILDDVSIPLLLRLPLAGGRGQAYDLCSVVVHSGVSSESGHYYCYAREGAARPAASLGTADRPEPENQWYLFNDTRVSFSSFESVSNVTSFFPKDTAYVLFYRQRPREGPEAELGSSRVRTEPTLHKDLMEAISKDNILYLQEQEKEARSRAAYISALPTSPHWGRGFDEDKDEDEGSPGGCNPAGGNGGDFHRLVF
Procedure, shortened: as §1

UniProt Q9UGI0 = molecular target: T4, UniProt Q9UGI0
T4 sequence (whole entry): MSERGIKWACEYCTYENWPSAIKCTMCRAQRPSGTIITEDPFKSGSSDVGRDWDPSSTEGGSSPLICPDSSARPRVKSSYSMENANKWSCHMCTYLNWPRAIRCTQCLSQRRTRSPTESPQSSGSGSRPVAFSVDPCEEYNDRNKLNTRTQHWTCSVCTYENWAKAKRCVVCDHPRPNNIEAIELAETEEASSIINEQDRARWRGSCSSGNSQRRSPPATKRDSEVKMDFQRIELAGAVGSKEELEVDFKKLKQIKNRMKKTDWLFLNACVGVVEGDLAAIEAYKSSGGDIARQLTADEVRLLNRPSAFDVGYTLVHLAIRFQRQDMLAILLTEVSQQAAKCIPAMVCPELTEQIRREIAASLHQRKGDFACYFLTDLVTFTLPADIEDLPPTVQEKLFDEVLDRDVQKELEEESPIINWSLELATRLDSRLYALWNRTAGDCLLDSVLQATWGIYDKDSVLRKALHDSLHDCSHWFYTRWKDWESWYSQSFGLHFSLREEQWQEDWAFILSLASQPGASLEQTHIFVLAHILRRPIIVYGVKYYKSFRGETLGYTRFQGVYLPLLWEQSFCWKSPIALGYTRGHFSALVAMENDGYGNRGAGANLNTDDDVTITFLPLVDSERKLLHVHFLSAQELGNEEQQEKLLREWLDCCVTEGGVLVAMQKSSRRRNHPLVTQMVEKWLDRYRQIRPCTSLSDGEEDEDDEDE
Procedure, shortened: as §1

YOD1 = molecular target: T5, YOD1 (UniProt Q5VVQ6)
T5 sequence (whole entry): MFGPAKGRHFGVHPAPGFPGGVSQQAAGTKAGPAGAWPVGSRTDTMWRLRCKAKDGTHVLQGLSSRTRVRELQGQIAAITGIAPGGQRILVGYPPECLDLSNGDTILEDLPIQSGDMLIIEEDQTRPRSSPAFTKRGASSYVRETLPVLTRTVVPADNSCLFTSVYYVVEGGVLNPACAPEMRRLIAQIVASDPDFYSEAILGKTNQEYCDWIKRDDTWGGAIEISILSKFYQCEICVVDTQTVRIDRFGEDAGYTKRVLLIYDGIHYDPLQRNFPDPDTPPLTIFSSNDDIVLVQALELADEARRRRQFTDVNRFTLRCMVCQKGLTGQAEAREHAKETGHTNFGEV
Procedure, shortened: as §1

Measured: log2 ratio of Biotin-Ahx-Ub-VS probe labelling

Cl.Cn1ncc2c1CCCC2NC(=O)CCl (centres undefined)
inactive: USP9X -0.000676 | UniProt O00487 -0.128 | UniProt O00507 -0.0339 | UniProt P51784 -0.154 | UniProt Q5T2D3 -0.121 | UniProt Q9P2H5 -0.276 | UniProt Q9UGI0 0.0166 | YOD1 -0.109
active: UniProt Q8TE49 -3.69

Source: the supplement of paper PMC11732987, “Enantioselective OTUD7B fragment discovery through chemoproteomics screening and high-throughput optimisation” (Communications Chemistry, 2025)
